Source: PubChem
TDP1 cell noCPT – qHTS for Inhibitors of human tyrosyl-DNA phosphodiesterase 1 (TDP1): qHTS in cells in absence of CPT. Potency, µM (top dose mostly 46.2 µM), without a hit: top-dose activity change, negative = growth inhibition, actives largely listed as inhibitors. AID 686978, 2013. DT40 Tdp1-/- hTDP1 cells, no CPT, ATP luminescence, 48 h. 420,000 tested, 15% active; also: potency is read from the fitted curve at half-maximal effect; nearly all actives have a fitted effect of over 55% in size
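Chicken DT40 Tdp1-/- cells complemented with human TDP1, screened without camptothecin (DMSO vehicle only), 400 cells/well. Compounds pin-transferred, cells incubated at 37 °C for at least 48 hr. Growth read as ATP-dependent luminescence (CellTiter-Glo, 30 min at RT).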
IL1B secr inh – qHTS for Inhibitors of Inflammasome Signaling: IL-1-beta AlphaLISA Primary Screen. THP-1 LPS/ATP IL-1B secretion, AlphaLISA, 16 h; hits give low values. activity change, % at 57.5 µM. 360,000 tested, 4.7% active; in the data active = activity change below about -50%; inconclusive = mostly about -30% to -49%
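Secreted IL-1B measured by AlphaLISA bead assay after 16 h compound exposure of THP-1 cells; compounds (final up to 57.5 uM) added 1 h before LPS (250 ng/mL) and ATP (1.25 mM) stimulation; lower signal means less secretion.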
HT1080NT lethal – qHTS for induction of synthetic lethality in tumor cells producing 2HG: qHTS for the HT-1080-NT fibrosarcoma cell line; AID 686970, 2013; 360,000 tested, 1.6% active; Potency, µM (top dose mostly 46.1 µM), without a hit: at the top dose activity, negative = less viability, usual class: cytotoxic; HT-1080-NT fibrosarcoma viability, CellTiter-Glo ATP luminescence, 48 h;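 also: NT is the 2HG producing partner of a matched IDH1 knockdown line; potency is read from the fitted curve at half-maximal effect; 0% = DMSO-treated cells and -100% = media-only wells without cells; nearly all actives have a fitted effect of over 55% in size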
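Read-out is CellTiter-Glo luminescence after 10 minutes at room temperature, following 48 hours' compound treatment of HT-1080-NT cells (750 cells/well, RPMI, 5% FBS, 37 degrees C).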
TDP1 cell CPT – qHTS for Inhibitors of human tyrosyl-DNA phosphodiesterase 1 (TDP1): qHTS in cells in presence of CPT | AID 686979, 2013 | 420,000 tested, 12% active | chicken DT40 Tdp1-/-;hTDP1 cells + 20 nM CPT, ATP luminescence, 48 h | Potency, µM (titrated, usually from 46.2 µM), without a hit: top-dose activity change, negative = growth inhibition, usual class: inhibitors; also: potency is read from the fitted curve at half-maximal effect; nearly all actives have a fitted effect of over 55% in size
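Chicken DT40 Tdp1-/- cells stably complemented with human TDP1 were seeded at 400 cells/well in medium containing 20 nM camptothecin, exposed to pin-transferred compounds, and grown at 37 °C for at least 48 hr. Viability was read as ATP luminescence.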
HT1080 IDH1KD tx – qHTS for induction of synthetic lethality in tumor cells producing 2HG: qHTS for the HT-1080-IDH1KD cell line. HT-1080 IDH1 knockdown viability, ATP luminescence, 48 h. Potency, µM (highest dose often 46.1 µM), inactives show at the highest dose activity, negative = toxicity, actives largely listed as cytotoxic. 360,000 tested, 2% active;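 also: potency is read from the fitted curve at half-maximal effect; 0% = DMSO wells and -100% = cell-free medium wells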
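Using the IDH1-knockdown HT-1080 line run in the same batch and compound series as the NT line, viability after 48 h at 37 °C was determined by CellTiter-Glo luminescence and expressed as % activity.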
* marks the source's active call; other numbers are inactive results; ? = inconclusive; . = no result shown; [ ] = another dose, or the depositor's remark. Sampled rows, rich in hits. Any-hit rate of the full collection: about 19%. Unless noted, calls follow the shape of the dose curve; as a rule, active = well fitted curve in the direction sought with a large enough effect; inconclusive = small, poorly fitted or top-dose-only effect, or another doubt; inactive = no such curve, though single readings can be large; an effect the other way counts as inactive or inconclusive. Unless noted, % is scaled to controls: 0 for no effect and ±100 for the full control effect.

SMILES	TDP1 cell noCPT	IL1B secr inh	HT1080NT lethal	TDP1 cell CPT	HT1080 IDH1KD tx
COc1ccc(-c2coc3c(C(=O)NCc4ccc(F)c(F)c4)cccc23)c(C)c1	14.6µM*	?	13µM*	?	13µM*
COc1ccc(Br)cc1CNC(=O)CSc1n[nH]c(-c2ccccc2)n1	20.6µM*	.	.	13µM*	.
C(=C\c1ccc2ccccc2n1)/c1ccc2ccccc2n1	?	.	.	12.6µM*	.
C/C(=N\Nc1nc2ccccc2nc1C)c1ccccc1O	0.092µM*	32.2	-12.6%	0.13µM*	?
Cc1ccc(C(=O)Nc2cccc(C(F)(F)F)c2)cc1NC(=O)c1nccn1C	2.8%	76.1	7.8%	2.4%	-1.9%
Cc1ccc(-c2cc(-c3cccc(F)c3)n[nH]2)c(O)c1	?	-11.9	?	-9.8%	?
COc1ccc(N2CCN(C(=O)c3cn(Cc4ccccc4)nc3-c3cccnc3)CC2)cc1	-16.3%	10.2	0.6%	-23.8%	-0.7%
COC(=O)C(C)(C)ONC(=O)Nc1ccc(C)cc1	-1.9%	39.2	0.5%	-3.9%	-4.9%
CN(C)c1ccc(C(=O)NCc2ccc3c(c2)CCN3C(=O)c2ccccc2)cc1	?	.	.	16.4µM*	.
Cc1ccc(C(=O)NC(O)C(Cl)Cl)cc1 (configuration not stated)	?	6.1	0.3%	?	20.4%
CC1CCN(S(=O)(=O)c2cc(C(=O)N3CCN(c4ncccn4)CC3)ccc2Br)CC1	23.1µM*	-18.1	-0.8%	?	-19.9%
CC(C)(CN1CCN(Cc2ccccc2)CC1)NS(=O)(=O)c1ccc(Cl)cc1	18.4µM*	-25.0	?	16.4µM*	2.9%
Cn1cc(/C=C/c2ccc3ccccc3n2)c2ccccc21	10µM*	.	.	11.2µM*	.
CCc1ccc(/C=C2\SC(=S)N(CCCC(=O)NCCCN3CCOCC3)C2=O)cc1	?	-56.7*	-17.9%	20.6µM*	?
COc1ccc2oc(=O)c(C(=O)Nc3ccc(C(=O)O)cc3)cc2c1	5.3%	.	.	5.3%	.
CCOC(=O)N=Nc1c(O)n(Cc2ccccc2)c2ccccc12	?	-1.9	6.8%	?	0.0%
CCc1c(C)nc(Nc2nc(C)c3cc(OC)ccc3n2)[nH]c1=O	20.6µM*	?	14.7%	?	7.1%
Cc1[nH]nc(Nc2ccccc2)c1[N+](=O)[O-]	-12.4%	-17.9	0.1%	-3.7%	-15.0%
COc1cccc(/C=C2/CCC(CN(C)C)C2=O)c1 (configuration not stated)	2.31µM*	-100.3*	?	2.31µM*	?
CC(C)(C)NS(=O)(=O)c1ccc(CCC(=O)Nc2cc(Cl)ccc2Oc2ccccc2)cc1	?	-63.2*	-4.8%	?	-13.7%
Cc1ccc(S(=O)(=O)CNC(=S)c2ccc3ccccc3c2)cc1	18.4µM*	?	2.9%	?	13.6%
Cc1ccc2[nH]c3c(=O)n(CC(=O)N4CCN(c5ccccc5F)CC4)ncc3c2c1	9.3%	.	.	-2.0%	.
NCC(=O)NNC(=O)OCC1c2ccccc2-c2ccccc21	-4.2%	-1.9	-11.0%	-18.1%	3.9%
CC(C)CC(=O)n1nc(-c2ccco2)nc1NCc1ccc(Cl)cc1	-23.1%	.	.	?	.
N#CCCN(C(=S)NC(=O)c1ccco1)c1ccccc1F	?	20.7	4.9%	?	12.6%
SMILES	TDP1 cell noCPT	IL1B secr inh	HT1080NT lethal	TDP1 cell CPT	HT1080 IDH1KD tx
O=C(NC1CC1)c1ccc2c(c1)N(Cc1ccccc1)CCS2	-20.8%	-24.0	-5.6%	?	-13.4%
Cc1ccc(CSCc2nnc(SCC(=O)N3CCN(c4ccccc4)CC3)n2C)cc1	16.4µM*	?	-6.3%	?	-20.9%
CCc1nn(CC(=O)NCc2cccc(OC)c2)c(=O)c2cc3cc(F)ccc3n12	-29.1%	.	.	?	.
COc1cccc(NC(=O)Nc2cccn(Cc3ccccc3)c2=O)c1	?	?	-0.6%	?	-6.0%
O=c1c2cn(Cc3ccc(F)cc3)c3ccc(F)cc3c-2nn1Cc1ccc(F)cc1	-17.7%	19.9	4.6%	-7.6%	6.3%
O=[N+]([O-])c1cccc2c1ccc1ncccc12	-17.9%	-8.4	?	-2.3%	?
CCOC(=O)C1(Cc2ccccc2C)CCCN(C(=O)c2ccc3nccnc3c2)C1 (configuration not stated)	20.6µM*	-6.0	12.6%	?	7.0%
CC(=O)N1CCN(S(=O)(=O)c2cccc(C(=O)NCCc3ccc(Cl)cc3)c2)CC1	-24.9%	2.2	2.9%	-18.6%	4.3%
O=C(Nc1nc2c(F)cc(F)cc2s1)c1ccc([N+](=O)[O-])o1	10.3µM*	0.0	-16.0%	14.6µM*	-1.9%
COc1cccc(-c2nn(-c3ccccc3)cc2CN(C)C(C)c2ccncn2)c1 (configuration not stated)	?	-19.6	-13.6%	-20.6%	-9.3%
Cc1ccc2c(c1)c1c(c(=O)n(Cc3ccccc3)c(=O)n1CC(=O)Nc1ccccc1C)n2C	-21.4%	.	.	-16.2%	.
CC(=O)c1c(N2CCN(C)CC2)nc(=S)n(-c2cc(C)ccc2C)c1C	-17.9%	0.0	-2.4%	5.7%	3.7%
COCCN(C)C(=O)c1cnn(-c2nccc(-c3cc(OC)ccc3OC)n2)c1C	-17.3%	.	.	-0.3%[9.04 µM]	.
Brc1ccc(CSc2nnc(-c3ccccn3)n2Cc2ccco2)cc1	8.2µM*	0.0	?	14.6µM*	11.2µM*
CCCCN(C)CCNC(=O)c1cc(-c2cccnc2)nc2ccc(S(=O)(=O)N3CCC(C)CC3)cc12	14.6µM*	-13.6	?	?	-17.4%
CCSc1nc2cc(OC)c(OC)cc2c(=O)n1CCc1ccccc1	20.6µM*	12.5	7.8%	16.4µM*	4.9%
COc1ccc(-n2cc(CNC3CCC(O)CC3)c(-c3cccc(F)c3)n2)cc1 (configuration not stated)	20.6µM*	-28.2	?	20.6µM*	-13.0%
C=C(C)COc1ccc(-c2[nH]ncc2-c2ccccc2OC)c(O)c1	25.9µM*	-59.9*	18.4µM*	25.9µM*	18.4µM*
